Screening results as filed in PubChem BioAssay.
RORgamma inh – blocks mouse ROR gamma transcriptional activity | P51450 | Drosophila S2 Gal4-RORgamma UAS-luciferase reporter, 20 h | Potency, µM (doses to about 53.6 µM), inactives show at the top dose activity change, negative = inhibition, hits mostly inhibitors | actives 5.4% (n = 310,000); further: potency means the concentration at half of the fitted maximal effect; on the % scale 0 is the no-effect control and ±100 the full control effect; nearly all actives have a fitted effect of over 60% in size
Target sequence (P51450 whole entry, looked up, the tested form may be a part): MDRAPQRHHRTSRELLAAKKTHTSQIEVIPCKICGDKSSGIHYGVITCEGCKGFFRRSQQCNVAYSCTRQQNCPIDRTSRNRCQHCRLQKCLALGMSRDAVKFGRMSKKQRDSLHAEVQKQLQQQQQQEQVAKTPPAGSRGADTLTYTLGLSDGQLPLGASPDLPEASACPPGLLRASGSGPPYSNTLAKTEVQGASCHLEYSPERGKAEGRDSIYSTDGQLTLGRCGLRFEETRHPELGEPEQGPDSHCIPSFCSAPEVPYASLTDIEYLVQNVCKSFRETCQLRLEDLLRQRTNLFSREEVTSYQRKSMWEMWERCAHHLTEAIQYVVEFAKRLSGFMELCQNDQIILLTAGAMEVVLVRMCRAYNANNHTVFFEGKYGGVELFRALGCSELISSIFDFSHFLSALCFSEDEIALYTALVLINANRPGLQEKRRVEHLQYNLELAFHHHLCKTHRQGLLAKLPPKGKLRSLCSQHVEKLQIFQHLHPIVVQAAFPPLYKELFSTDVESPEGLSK
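Read-out: Photinus luciferase luminescence; inhibitors lower reporter signal. Insect Schneider cells with Gal4-ROR gamma fusion under metallothionein promoter, UAS reporter; 700 uM final copper sulfate induction, 20 hr, ambient temperature.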
Giardia kill – kills Giardia lamblia. Giardia lamblia trophozoite viability. activity change, % at 7.66 µM, hits read low. actives 0.15% (n = 340,000). AID 540267; in the data active means activity change below about -80%; inconclusive means between about -30% and that limit;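 further: parasites exposed to compound for two days anaerobically before the ATP read; on the % scale 0 is the no-effect control and ±100 the full control effect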
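Each well holds 100 Giardia trophozoites and compound. After two days (48 hrs) at 37 deg C in anaerobic conditions, ATP is quantified by luminescence.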
Integrin act MD – activates integrin-mediated alleviation for muscular dystrophy. actives 0.064% (n = 350,000). alpha7betagal myoblasts, beta-gal FDG fluorescence, 48 h. Potency, µM (titrated, usually from 38.3 µM), for the others: top-dose activation, actives largely listed as activators. AID 624291;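 further: potency means the concentration at half of the fitted maximal effect; 100% = response of the positive control SU9516; nearly all actives have a fitted effect of over 60% in size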
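alpha7betagal+/- myoblasts (passage 13, 250/well) treated 48 h at 37C with compounds at 1:260 dilution of DMSO stock. Lysed, then beta-galactosidase activity read as FDG fluorescence (ex 480/em 540) after 30 min, with pre-read for autofluorescence.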
ERG-DNA inh – inhibitors of human ERG Ets domain-DNA interaction | P11308 | Potency, µM (doses to about 76.9 µM), without a hit: top-dose FP activity, negative = inhibition, hits mostly inhibitors | fluorescence polarization, His-ERG Ets domain / labelled DNA | AID 624246 | actives 0.028% (n = 370,000); active means well fitted inhibition curve with a large enough effect in the polarisation, with a control signal flat; inconclusive means small, poorly fitted or top-dose-only effect, or effect the other way, or a change in a side signal; inactive means no such curve, though single readings can be large or run the other way; the % refers to the polarisation;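 further: polarization taken with two DNA probes labelled with fluorescein and Texas red; potency means the concentration at half of the fitted maximal effect; % of control where 0% means no effect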
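His-tagged ERG Ets domain (1 uM in the protein solution; 300mM KCl, 50mM Tris-HCl, 1mM EDTA, 1mM DTT, pH 7.5) received compound, then a probe mix of 5 nM fluorescein-DNA and 100nM Texas-615-DNA. Fluorescence polarization was read for both dyes.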
VP16 counter – counter-screen for ROR gamma inhibitors: Gal4-VP16 reporter. Potency, µM (titrated, usually from 53.6 µM), without a hit: at the top dose activity, negative = inhibition, actives largely listed as inhibitors. actives 3.5% (n = 310,000). AID 2546. Drosophila S2 Gal4-VP16 UAS-luciferase, luminescence, 20 h;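 further: Gal4-VP16 expression switched on by copper sulfate through the metallothionein promoter; potency means the concentration at half of the fitted maximal effect; on the % scale 0 is the no-effect control and ±100 the full control effect; nearly all actives have a fitted effect of over 50% in size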
* marks the source's active call; other numbers are inactive results; ? = inconclusive; · = not tested or not shown; ! = not confirmed by another sample; [ ] = remark or other dose. The entries come from a sample that favours hits as a whole. Unless noted, the call rests on the fitted dose curve; in most records, active means well fitted curve in the direction sought with a large enough effect; inconclusive means small, poorly fitted or top-dose-only effect, or another doubt; inactive means no such curve, though single readings can be large; an effect the other way counts as inactive or inconclusive.

SMILES | RORgamma inh | Giardia kill | Integrin act MD | ERG-DNA inh | VP16 counter
Cc1ccc(C(=O)Nc2nc(-c3ccccc3)c(-c3ccccc3)o2)cc1 | 5µM* | 7 | -38% | 9% | 5.6µM*
CCC1C/C(=C\c2cccnc2)C(=O)/C(=C/c2cccnc2)C1 (centres undefined) | 5.6µM* | -29 | -50% | 5% | 1.8µM*
Cc1onc(-c2ccc(Cl)cc2)c1-c1ccnn1S(=O)(=O)c1cccc(C(F)(F)F)c1 | ? | 7 | 0% | 0% | 5%
CCc1cccc(C)c1NC(=O)C(CC)Sc1nc2ccncc2[nH]1 (centres undefined) | · | · | · | 6% | ·
CCCCc1ccc(NC(=S)NCC2CCCO2)cc1 (centres undefined) | 2.8µM* | -29 | -7% | -7% | ?
CC[C@H](CO)Nc1nc(Nc2cccc(Cl)c2)c2ncn(C(C)C)c2n1 | ? | -15 | -33% | -1% | 3.2µM*
CC(C)CN(CC(C)C)C(=S)NC1CCCCC1 | 2.8µM* | -6 | 7% | -7% | 7.1µM*
NCC1O[C@@H](O[C@@H]2C(O)[C@H](O[C@H]3OC(CO)C(O)C(N)C3O)[C@@H](N)C[C@H]2N)C(N)C(O)C1O (some centres undefined) | 1% | · | · | · | 2%
O=C(Nc1nnc(-c2ccc(F)cc2)o1)c1cccc([N+](=O)[O-])c1 | 0.4µM* | ? | -22% | -5% | 0.79µM*
CCOc1ccc2c(c1)c(N=NC(=N)N)c(O)n2C | -5% | 0 | -13% | -4% | 1%
CCC(=O)N1N=C(c2ccc(NS(=O)(=O)c3ccccc3)cc2)CC1c1ccco1 (centres undefined) | · | -9 | -5% | 15% | ·
COC(=O)c1cc(=O)n(CCc2ccc(OC)c(OC)c2)c(=Nc2ccc(F)c(Cl)c2)s1 | 18µM* | -26 | -3% | -11% | ?
O=C(NC(=S)N1CCN(c2ccc(Cl)cc2[N+](=O)[O-])CC1)c1ccco1 | 0.28µM* | -20 | -11% | -3% | 0.25µM*
COc1ccc(C)cc1NC(=O)CN1CCCN(S(=O)(=O)c2ccc(Br)cc2)CC1 | 11% | 6 | 0% | 4% | -1%
Cc1ccc(S(=O)(=O)N[C@H]2COC(=O)[C@@H](Cc3ccccc3)NC(=O)[C@@H](C)COC(=O)C/C=C\[C@@H]2C)cc1 | 0%[10 µM] | · | · | · | 4%[10 µM]
Cc1nnc(NC(=O)c2sc3ccccc3c2Cl)s1 | ? | -84* | 36% | -7% | 8.9µM*
CCCCNC(=O)/C=C/c1ccc(OC)c(Br)c1 | -33% | 2 | 6% | 4% | -9%[0.365 µM]
O=C(O)Cn1cc(/C=N/Nc2ccc([N+](=O)[O-])cn2)c2ccccc21 | -1% | 6 | 7% | 11% | 8%
O=C(Nc1nc2n(n1)C(c1ccccc1)CC(c1ccc(Cl)cc1)N2)c1ccco1 (centres undefined) | 2.5µM* | -6 | 3% | 0% | 5µM*
O=C(NNC(=S)Nc1ccccc1)C1CC1 | ? | -2 | 25% | · | 0%
CC[C@H]1[C@@H]2C=C[C@@H]3[C@H]4C/C=C\C(=O)NCCC[C@@H]5NC(=O)C(=C5O)C(=O)CC[C@@H]4C[C@@H]3[C@H]2C[C@H]1C | 2.2µM* | · | · | · | -2%
CCN(CC)S(=O)(=O)c1ccc(O)c(NS(=O)(=O)c2ccccc2F)c1 | 10µM* | 10 | -2% | 2% | -29%
CC(C)(C)c1ccc(C(=O)O/N=C(\N)c2ccccc2)cc1 | 1.1µM* | 15 | 14% | -3% | 6.3µM*
Cc1cccc(C(=O)NC2CC3CCCC(C2)N3S(=O)(=O)c2ccccc2)c1 (centres undefined) | -1% | 1 | 0% | · | 2%
COC(=O)c1ccccc1NC(=O)C1CC(c2ccccc2O)=NO1 (centres undefined) | 13µM* | 4 | 8% | 14% | ?
CCN(C1CCCCC1)S(=O)(=O)c1ccc(S(=O)(=O)NCCc2ccncc2)cc1 | ? | 6 | -18% | -1% | -8%
COc1ccccc1Nc1nc(N)nc(CN2CCCCC2)n1 | -41% | -26 | -16% | 14% | -12%[10 µM]
COc1ccc(OC)c(/C=N/NC(=O)c2cc(-c3ccc(C)o3)nc3ccccc23)c1 | ? | -11 | -19% | 10% | ?
